Screening results deposited in PubChem by National Center for Advancing Translational Sciences (NCATS).
FLuc counter: counter-screen for miR-21 project: firefly luciferase inhibitors or activators. purified FLuc, Km substrates, luminescence inhibition. Potency, µM (highest dose often 57.5 µM), inactives show at the highest dose activity change, negative = inhibition, hits mostly inhibitors. 360,000 compounds, 6.9% hits;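 also: plate controls were vehicle for no effect and reference inhibitor for full effect; nearly all actives have a fitted effect of over 55% in size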
Target sequence (P08659 whole entry, looked up): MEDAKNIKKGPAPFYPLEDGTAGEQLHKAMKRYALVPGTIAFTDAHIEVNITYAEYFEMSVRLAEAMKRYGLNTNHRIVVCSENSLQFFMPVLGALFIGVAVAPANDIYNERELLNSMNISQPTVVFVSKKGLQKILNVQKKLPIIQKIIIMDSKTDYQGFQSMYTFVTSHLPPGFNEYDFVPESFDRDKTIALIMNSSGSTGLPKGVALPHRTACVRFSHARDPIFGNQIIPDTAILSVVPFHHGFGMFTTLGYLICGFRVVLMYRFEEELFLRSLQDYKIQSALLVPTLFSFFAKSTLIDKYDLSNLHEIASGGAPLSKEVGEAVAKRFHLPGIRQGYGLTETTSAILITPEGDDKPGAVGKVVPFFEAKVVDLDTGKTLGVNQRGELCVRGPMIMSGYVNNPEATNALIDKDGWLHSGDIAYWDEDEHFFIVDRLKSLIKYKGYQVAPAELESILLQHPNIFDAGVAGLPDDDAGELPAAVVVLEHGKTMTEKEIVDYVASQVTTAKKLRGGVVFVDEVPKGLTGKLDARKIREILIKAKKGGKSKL
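Purified P. pyralis luciferase, 10 nM final, with Km-level 10 uM D-luciferin and 10 uM ATP in 50 mM Tris acetate pH 7.5, 10 mM Mg acetate, 0.01% Tween-20, 0.05% BSA; 6-point qHTS titration about 60 µM downward; luminescence read.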
ELG1 DNA repair: blocks ELG1-dependent DNA repair in HEK293T cells; Potency, µM (titrated, usually from 46.1 µM), inactives show at the top dose activity change, negative = inhibition, hits mostly inhibitors; HEK293T ELG1-luciferase reporter, luminescence, 16 h; DNA damage induced by 5-fluorouridine; AID 504467; 330,000 compounds, 2.3% hits; also: % is scaled to controls: 0 for no effect and ±100 for the full control effect; nearly all actives have a fitted effect of over 55% in size
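Cells (2,000 per well) received 5-fluorouridine plus test compound or DMSO and were incubated 16 hr at 37 °C, 5% CO2. Luciferase activity was read by luminescence 30 min after ONE-Glo addition; signal suppression marked inhibition of damage-induced ELG1 function.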
ELG1 genotox: induces genotoxicity in HEK293T cells with luciferase-tagged ELG1; 330,000 compounds, 1.3% hits; HEK293T ELG1-luciferase reporter, luminescence, 16 h; Potency, µM (doses to about 46 µM), without a hit: at the highest dose activity change, positive = activation, hits mostly activators; AID 504466; also: % of control where 0% means no effect; nearly all actives have a fitted effect of over 60% in size
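Luminescence read-out: rising ELG1-luciferase signal, reflecting elevated ELG1 protein under genetic stress, flags genotoxic compounds. Cells were treated for 16 hr at 37 °C before ONE-Glo detection.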
SMN2 splice enh: SMN2 splice variant enhancement | HEK293 SMN2-luciferase splicing reporter, luminescence, 30-36 h | Potency, µM (top dose mostly 46.1 µM), without a hit: top-dose activity change, positive = activation, hits mostly activators | 210,000 compounds, 2.8% hits | AID 1458; also: % of control where 0% means no effect; nearly all actives have a fitted effect of over 55% in size
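qHTS luciferase splicing reporter: luminescence rises when SMN2 exon 7 is included in transfected HEK293 cells. Compound exposure lasted 30-36 h at 37C, with 4.5 mM final sodium butyrate as control, followed by a ONE-Glo read.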
NPC1 prom act: activators of NPC1 promoter | Potency, µM (top dose mostly 9.22 µM), for the others: at the highest dose activation, most hits filed as activators | AID 485313 | 320,000 compounds, 2.4% hits | Huh7 NPC1 promoter luciferase reporter, 24 h; also: % of control where 0% means no effect; nearly all actives have a fitted effect of over 60% in size
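Stably transfected Huh7 (NPC1 promoter→luciferase), 1500 cells/well in Opti-MEM + 10% FBS, 2 h settle, then compound 24 h at 37 °C. Luminescence after 10 min with Amplite reagent.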
Rab9 prom act: activates the Rab9 promoter; Huh7 Rab9 promoter-luciferase reporter, luminescence, 24 h; Potency, µM (highest dose often 9.22 µM), inactives show at the highest dose activation, negative = inhibition, usual class: activators; 320,000 compounds, 2.8% hits; also: % of control where 0% means no effect; nearly all actives have a fitted effect of over 60% in size
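Rab9 promoter-driven luciferase in stably transfected Huh7 cells; 1500 cells/well rested 2 h, exposed to compound in DMSO for 24 h at 37 °C, 5% CO2. Luminescence read 10 min after adding luciferase reagent at ambient temperature.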
* = called active by the depositor; ? = inconclusive; / = not tested or not shown; [ ] = remark or other dose. Only some compounds are listed: those with a hit (about 9.2% of all), similar ones and a draw of the others. Calls follow the shape of the dose curve; as a rule, active = well fitted curve in the direction sought with a large enough effect; inconclusive = small, poorly fitted or top-dose-only effect, or another doubt; inactive = no such curve, though single readings can be large; an effect the other way counts as inactive or inconclusive. Potency is read from the fitted curve at half-maximal effect.

SMILES	FLuc counter	ELG1 DNA repair	ELG1 genotox	SMN2 splice enh	NPC1 prom act	Rab9 prom act
C/C(=N\NC(=O)c1ccccc1F)c1cccc(NC(=O)c2ccc(C)cc2)c1	2.39µM*	?	?	/	?	?
CCN1C(=O)c2cccc3c(S(=O)(=O)NCC4CCCO4)ccc1c23 (centres undefined)	-1.2%	?	14.6µM*	/	-0.4%	-2.3%
COc1ccccc1N1CCN(C(=O)c2ccc(-c3nc4ccccc4s3)o2)CC1	13.5µM*	?	-6.5%	/	-3.5%	24.4%
N#Cc1cccc(NC(=O)COC(=O)c2cc(S(=O)(=O)Nc3ccccc3Cl)ccc2O)c1	/	?	-3.0%	/	/	/
COc1ccc(OCC(=O)Nc2ccc(N3CCOCC3)c(Cl)c2)cc1	-17.4%	?	-11.2%	20.7%	1.1%	0.3%
COc1ccccc1-c1cc(C(=O)N2CCN(c3ccc(F)cc3)CC2)no1	-16.9%	?	-4.0%	-18.1%	0.8%	-0.8%
CCc1ccc(/C=C\C(=O)N2CCc3ccccc3C2)cc1	7.57µM*	?	?	-2.8%	2.7%	1.9%
O=C(Nc1cccc(Br)c1)N1CCN2CCCCC2C1 (centres undefined)	-3.2%	/	/	/	/	/
O=C(Nc1cnc2ccccc2c1)c1cccnc1	10.7µM*	?	4.61µM*	12.6µM*	3.16µM*	2.24µM*
COc1cccc2cc(CC(=O)c3cc(C)ccc3C)c(=O)oc12	15.1µM*	-0.7%	-2.6%	/	25.5%	23.5%
COc1cccc(-c2nc3c(c(C)nn3-c3ccccc3)c3cc(OC)c(OC)cc23)c1	-0.8%	/	/	1.0%	/	/
Cc1ccc(NC(=O)CCNS(=O)(=O)c2ccc3c(c2)CCC(=O)N3)c(Br)c1	-0.8%	-18.3%	0.9%	/	1.0%	-0.5%
CCCCCC(=O)N(c1ccc(OCC)cc1)S(=O)(=O)c1ccc2c(c1)n(C)c(=O)n2C	-0.6%	/	/	-23.9%	/	/
Cc1nc2ccc(N=NC3=C(O)CCCC3=O)cc2s1	10.7µM*	?	?	?	4.9%	-2.9%
O=C(OCc1nnc(-c2ccc(Br)cc2)o1)c1ccco1	21.3µM*	7.2%	1.1%	/	-2.8%	0.2%
COc1cccc2cc(CC(=O)c3ccccc3)c(=O)oc12	16.9µM*	?	11.2%	/	?	?
COc1ccccc1N1CCN(C(=O)CSc2nnc(C)n2C2CC2)CC1	/	13.5%	0.0%	/	/	/
COc1ccc(-c2onc(C)c2C)cc1S(=O)(=O)NCC1CCN(Cc2cc(C)ccc2C)CC1	-1.6%	/	/	/	/	/
C[C@H](NS(=O)(=O)c1ccccc1)C(=O)N1CCN(C(c2ccccc2)c2ccccc2)CC1	/	25.9µM*	-5.2%	/	/	/
COc1cc(OC)cc(-c2cc3nc4c(c(N5CCN(c6ncccn6)CC5)n3n2)CCCC4)c1	-22.7%	14.6µM*	-1.2%	-16.0%	15.7%	13.9%
Cc1cc(C)nc(SCC(=O)NNS(=O)(=O)c2ccc(C#N)cc2)n1	-0.9%	-0.3%	0.4%	/	-2.3%	-1.1%
Cc1nn(-c2ccccc2)c(C)c1/C=N/NC(=O)c1cc(-c2ccc(Br)s2)[nH]n1	?	8.2µM*	-30.9%	-12.3%	-19.8%	-15.0%
O=C(CNC(=O)c1ccc(-c2ccccc2)cc1)Nc1ccc(S(=O)(=O)Nc2ncccn2)cc1	16.9µM*	25.8%	-2.1%	/	-2.0%	12.7%
COc1cc(/C=N/NS(=O)(=O)c2ccc(C)cc2)ccc1OCc1ccc(C(=O)O)cc1	0.0239µM*	?	?	/	0.794µM*	4.47µM*
COc1ccc(C(=O)N/N=C/c2ccc(OC)c(COc3ccccc3)c2)cc1	-0.8%	12.0%	3.3%	/	1.1%	1.0%
SMILES	FLuc counter	ELG1 DNA repair	ELG1 genotox	SMN2 splice enh	NPC1 prom act	Rab9 prom act
NC(=O)c1ccc2[nH]ccc2c1	/	/	/	/	0.6%[46.1 µM]	4.3%[46.1 µM]
C/C(CC(=O)Nc1cc(C)ccn1)=N\NC(=O)COc1cccc(C)c1	13.5µM*	?	10.1%	2.1%	-5.8%	-5.0%
Cc1cccc(NCc2nc3ccccc3n2CCOc2ccccc2C)c1	1.4%	/	/	-41.0%	/	/
Cc1cc(N/N=C/c2ccco2)c2ccccc2n1	-15.8%	12.7%	0.3%	1.7%	3.8%	-2.7%
CCC1(CC)Nc2ccccc2C(=O)N1c1ccc(OC)cc1	10.7µM*	?	?	/	2µM*	2.51µM*
COc1ccc(N=C(NN)c2ccc3ccccc3n2)cc1	6.75µM*	?	?	-1.2%	17.0%	21.6%
COc1ccc(NC(=O)CN(C)C(=O)c2cn(-c3ccccc3)nc2-c2ccc(OC)cc2)cc1	2.2%	?	-2.2%	/	-3.2%	-1.9%
O=C(O)c1ccc(NC(=O)c2cn(-c3ccccc3)nc2-c2ccc(Br)cc2)cc1	3.79µM*	2.6%	-0.2%	6.5%	0.2%	-4.9%
COC(=O)CSc1nc2cc(C)ccc2cc1C#N	13.5µM*	?	?	17.8µM*	1.58µM*	1.41µM*
Cc1ccnc(N/N=C/c2ccco2)n1	16.9µM*	?	?	?	?	26.0%
COc1cccc(C(C(=O)NC2CCCC2)N(C(=O)c2csnn2)C2CC2)c1 (centres undefined)	3.2%	-9.6%	0.8%	/	0.8%	-0.2%
Cc1oc(-c2cccc(Cl)c2)nc1CN(C)C1CCOC1 (centres undefined)	-3.1%	-1.9%	-0.7%	/	-6.2%	-1.3%
COc1ccc(NC(=O)c2cc3c(s2)CCC(C)C3)cc1S(=O)(=O)N1CCOCC1 (centres undefined)	?	23.1µM*	-15.1%	-65.1%	-8.9%	-17.8%
COc1cccc(C(=O)/C=C/Nc2cc(C)ccc2O)c1	2.69µM*	?	?	/	-5.0%	-12.1%
O=C(NCc1ccco1)c1cccc(NC(=O)c2ccco2)c1	-18.4%	3.4%	7.3%	-8.2%	-1.5%	6.6%
O=C(Nc1ccc2ccccc2n1)Nc1ccccc1F	0.5%	?	4.2%	/	?	24.1%
CCOc1ccc(Nc2nc(NCC3CCCO3)c3ccccc3n2)cc1 (centres undefined)	?	7.3µM*	-6.8%	-74.3%	-33.3%	-26.4%
Cc1cc(OCc2cc(C(=O)N(C)Cc3ccccn3)no2)cc(C)c1Cl	12µM*	?	?	/	3.98µM*	3.98µM*
O=C(Nc1nncs1)c1cc(-c2ccco2)nc2ccccc12	/	?	-3.7%	/	/	/
Cc1cccc(N2CCN(C(=O)CCCCCn3c(=S)[nH]c4ccc(N5CCOCC5)cc4c3=O)CC2)c1C	1.6%	16.4µM*	-13.6%	/	-4.7%	-11.0%
COc1ccc(NC(=O)C2CCN(S(=O)(=O)c3c(C)nn(C)c3C)CC2)cc1	-1.3%	11.5%	0.7%	/	-0.5%	1.4%
Cc1ccc(OCc2cc(C(=O)N3CCCCCCC3)no2)cc1C	?	?	22.4%	/	?	?
COc1ccc(N2CCN(c3ncccc3-c3nc(-c4ccccc4C)no3)CC2)cc1	15.1µM*	/	/	/	/	/
Cc1cnc(NC(=O)c2ccc(-c3ccc([N+](=O)[O-])cc3)o2)s1	-4.0%	7.8%	-0.4%	/	-3.9%	-4.0%
